The values that follow come from PubChem BioAssay.

Structures are written as SMILES. Activity calls are given as the source filed them.

Experiment [1] deals with PRMT1 (protein arginine N-methyltransferase 1). Description: small molecules binding arginine methyltransferase PRMT1 – biochemical, small-molecule microarray, 635 nm fluorescence, primary screen (AID 1088).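 Also: binding of Prmt1 protein to compounds spotted on small-molecule microarray slides.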 The settings on record: higher = more signal.
A short description of experiment [2]: growth effects on S. cerevisiae YJM789 – YJM789 clinical isolate, OD600, 24 h, basal, primary screen (AID 1089).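 Also: growth of clinical yeast isolate S. cerevisiae YJM 789 seeded 1000 cells per well; test concentration not given here.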 The settings on record: higher = more signal, called active from +8 up or from −8 down.
Experiment [3] is described as follows: S. pombe growth modifiers, basal conditions – strain 972, OD600, 24 h, no modulator, primary screen (AID 1090).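 Also: basal condition with compound alone and no growth modifier present; test concentration not given here.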 The conditions noted are these: S. pombe 972 growth, higher = more signal, called active from +8 up or from −8 down.
The nature of experiment [4]: budding yeast growth modifiers under rapamycin – strain BY4716, OD600, 96 h, primary screen (AID 1091). Also: test concentration not given here. The settings on record: S. cerevisiae BY4716 + rapamycin, higher = more signal, called active from +8 up or from −8 down.
In experiment [5] the target is Torsin-1A-interacting protein 2 (Homo sapiens) (UniProt Q8NFQ8). Description: small molecules binding lysate-expressed LULL1 – cell lysate, human LULL1 lysate, 635/667 nm fluorescence, primary screen (AID 1092).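 Also: probe is lysate of COS7 cells overexpressing human LULL1; score merges per-feature 667 nm fluorescence with signal-to-noise.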 The settings on record: small-molecule microarray, hLULL1 lysate binding, 635 nm fluorescence; higher = more signal.
Experiment [6] can be described thus: optical density change of DRC41 E. coli – strain DRC41, OD650, 24 h, E. coli filamentation project, primary screen (AID 1093).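 Also: MC1000 strain lacking acrAB efflux and sulA so SOS filamentation is blocked; test concentration not given here.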 The settings on record: E. coli DRC41 growth, higher = more signal, called active from +8 up or from −8 down.
The nature of experiment [7]: probe aLefty2 binding to arrayed compounds – biochemical, biotinylated probe, 635/667 nm fluorescence, primary screen (AID 1094).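 Also: score merges spot fluorescence near 667 nm with spot signal-to-noise ratio.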 The conditions noted are these: small-molecule microarray, higher = more signal.
In experiment [8] the test system is Noggin (protein binding on small-molecule microarray). Description: small molecules binding Noggin protein – biochemical, 635/667 nm fluorescence, primary screen (AID 1095).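 Also: score merges 667 nm feature fluorescence with signal to noise over triplicate slides.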 The conditions noted are these: 635 nm fluorescence, higher = more signal.
The target of experiment [9] is Neurogenic locus notch homolog protein 3 (Homo sapiens) (UniProt Q9UM47). Description: small molecules binding NOTCH3 protein – biochemical, 635/667 nm fluorescence, primary screen (AID 1096). The conditions noted are these: small-molecule microarray, 635 nm fluorescence, higher = more signal.
Experiment [10] can be described thus: probe aEGFR binding to arrayed compounds – biochemical, biotinylated probe, 635/667 nm fluorescence, primary screen (AID 1097).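 Also: probe is a biotinylated anti-EGFR antibody binding compounds printed on slides; score combines fluorescence near 667 nm and signal to noise of each spot.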 The conditions noted are these: small-molecule microarray, higher = more signal.
Experiment [11] relates to Plasmodium falciparum Sir2 (PF13_0152, Sir2A). In words: Plasmodium falciparum Sir2A binding compounds – biochemical, small-molecule microarray, 635 nm fluorescence, primary screen (AID 1098).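 Also: score merges spot fluorescence intensity with its signal-to-noise ratio.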 The conditions noted are these: fluorescence 635 nm, higher = more signal.
The nature of experiment [12]: probe aDKK1 binding to arrayed compounds – biochemical, biotinylated probe, 635/667 nm fluorescence, primary screen (AID 1099).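 Also: score merges 667nm spot fluorescence with signal to noise across triplicate slides; reference of the scale not given here.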 The settings on record: small-molecule microarray, higher = more signal.
The nature of experiment [13]: probe aCHRDL2 binding to arrayed compounds – biochemical, biotinylated probe, 635/667 nm fluorescence, primary screen (AID 1100). The settings on record: small-molecule microarray, higher = more signal.
Experiment [14] can be described thus: change in splice reporter luminescence, either direction, cell-based, HEK293, spliceosome inhibition project, primary screen (AID 1101).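 Also: HEK293 cells carrying a splicing-competent luciferase reporter gene; test concentration not given here.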 The conditions noted are these: HEK293 splicing luciferase reporter, 24 h, higher = more signal, called active from +8 up or from −8 down. A general note: Reporter assays use an easily measured gene product as a stand-in for the process of interest.

Experiment [15] deals with Fibroblast growth factor 10 (Homo sapiens) (UniProt O15520). In words: compounds binding fibroblast growth factor 10 – biochemical, small-molecule microarray, 635 nm fluorescence, primary screen (AID 1102). The conditions noted are these: FGF10 binding, fluorescence 635 nm, higher = more signal.
Experiment [16] has as its system glycogen synthase kinase-3 (GSK3A per assay name; protocol says GSK3B). In words: compounds binding glycogen synthase kinase-3 – biochemical, small-molecule microarray, 635 nm fluorescence, GSK3A, primary screen (AID 1103). Also: the record names both GSK3A and GSK3B. The conditions noted are these: fluorescence 635 nm, higher = more signal.
Experiment [17] addresses Epidermal growth factor receptor (Homo sapiens) (UniProt P00533). Description: compounds binding epidermal growth factor receptor – biochemical, small-molecule microarray, 635 nm fluorescence, primary screen (AID 1104).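 Also: score merges 667 nm emission intensity with spot signal to noise over triplicate slides.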 The conditions noted are these: EGFR binding, higher = more signal.
Experiment [18] concerns the target Follistatin-related protein 3 (Homo sapiens) (UniProt O95633). Description: compounds binding follistatin-related protein 3 – biochemical, small-molecule microarray, 635 nm fluorescence, primary screen (AID 1105).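 Also: score merges emission near 667 nm and signal to noise per printed spot across three slides.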 The conditions noted are these: FSTL3 binding, higher = more signal.
Experiment [19] addresses Dickkopf-related protein 1 (Homo sapiens) (UniProt O94907). In words: small molecules binding DKK1 protein – biochemical, small-molecule microarray, 635 nm fluorescence scan, primary screen (AID 1106).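 Also: score merges emission near 667 nm with signal to noise over three replicate slides.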 The conditions noted are these: higher = more signal.
Experiment [20] concerns Inhibin beta A chain (activin A). In words: small molecules binding activin A – biochemical, small-molecule microarray, 635 nm fluorescence scan, primary screen (AID 1107).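 Also: mouse activin A protein probed at 4.33 µg/mL on printed slides; score merges bound-protein fluorescence near 667 nm with spot signal-to-noise.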 The conditions noted are these: INHBA, higher = more signal.

Sequence of Torsin-1A-interacting protein 2 (Homo sapiens) (Q8NFQ8 whole entry, looked up): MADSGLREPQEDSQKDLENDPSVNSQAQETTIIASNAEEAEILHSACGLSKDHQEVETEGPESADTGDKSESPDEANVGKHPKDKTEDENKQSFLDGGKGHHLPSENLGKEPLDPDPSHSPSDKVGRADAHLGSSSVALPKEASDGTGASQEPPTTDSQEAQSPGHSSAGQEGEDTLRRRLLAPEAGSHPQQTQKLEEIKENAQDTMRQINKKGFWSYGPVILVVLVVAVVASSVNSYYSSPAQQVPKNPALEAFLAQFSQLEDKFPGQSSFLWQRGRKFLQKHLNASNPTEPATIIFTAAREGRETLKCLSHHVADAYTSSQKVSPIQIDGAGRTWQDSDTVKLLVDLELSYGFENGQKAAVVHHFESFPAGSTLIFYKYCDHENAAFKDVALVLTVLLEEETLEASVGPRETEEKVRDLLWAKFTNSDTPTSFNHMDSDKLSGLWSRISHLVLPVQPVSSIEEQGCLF
Sequence of Dickkopf-related protein 1 (Homo sapiens) (O94907 whole entry, looked up): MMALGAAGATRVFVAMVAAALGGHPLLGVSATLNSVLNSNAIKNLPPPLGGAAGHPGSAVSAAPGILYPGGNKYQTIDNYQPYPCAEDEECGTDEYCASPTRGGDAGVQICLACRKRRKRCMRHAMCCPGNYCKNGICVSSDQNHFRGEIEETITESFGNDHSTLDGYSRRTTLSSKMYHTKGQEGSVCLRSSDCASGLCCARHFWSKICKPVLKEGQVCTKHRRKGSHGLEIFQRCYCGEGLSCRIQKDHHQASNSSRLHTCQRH
Sequence of Epidermal growth factor receptor (Homo sapiens) (P00533 whole entry, looked up): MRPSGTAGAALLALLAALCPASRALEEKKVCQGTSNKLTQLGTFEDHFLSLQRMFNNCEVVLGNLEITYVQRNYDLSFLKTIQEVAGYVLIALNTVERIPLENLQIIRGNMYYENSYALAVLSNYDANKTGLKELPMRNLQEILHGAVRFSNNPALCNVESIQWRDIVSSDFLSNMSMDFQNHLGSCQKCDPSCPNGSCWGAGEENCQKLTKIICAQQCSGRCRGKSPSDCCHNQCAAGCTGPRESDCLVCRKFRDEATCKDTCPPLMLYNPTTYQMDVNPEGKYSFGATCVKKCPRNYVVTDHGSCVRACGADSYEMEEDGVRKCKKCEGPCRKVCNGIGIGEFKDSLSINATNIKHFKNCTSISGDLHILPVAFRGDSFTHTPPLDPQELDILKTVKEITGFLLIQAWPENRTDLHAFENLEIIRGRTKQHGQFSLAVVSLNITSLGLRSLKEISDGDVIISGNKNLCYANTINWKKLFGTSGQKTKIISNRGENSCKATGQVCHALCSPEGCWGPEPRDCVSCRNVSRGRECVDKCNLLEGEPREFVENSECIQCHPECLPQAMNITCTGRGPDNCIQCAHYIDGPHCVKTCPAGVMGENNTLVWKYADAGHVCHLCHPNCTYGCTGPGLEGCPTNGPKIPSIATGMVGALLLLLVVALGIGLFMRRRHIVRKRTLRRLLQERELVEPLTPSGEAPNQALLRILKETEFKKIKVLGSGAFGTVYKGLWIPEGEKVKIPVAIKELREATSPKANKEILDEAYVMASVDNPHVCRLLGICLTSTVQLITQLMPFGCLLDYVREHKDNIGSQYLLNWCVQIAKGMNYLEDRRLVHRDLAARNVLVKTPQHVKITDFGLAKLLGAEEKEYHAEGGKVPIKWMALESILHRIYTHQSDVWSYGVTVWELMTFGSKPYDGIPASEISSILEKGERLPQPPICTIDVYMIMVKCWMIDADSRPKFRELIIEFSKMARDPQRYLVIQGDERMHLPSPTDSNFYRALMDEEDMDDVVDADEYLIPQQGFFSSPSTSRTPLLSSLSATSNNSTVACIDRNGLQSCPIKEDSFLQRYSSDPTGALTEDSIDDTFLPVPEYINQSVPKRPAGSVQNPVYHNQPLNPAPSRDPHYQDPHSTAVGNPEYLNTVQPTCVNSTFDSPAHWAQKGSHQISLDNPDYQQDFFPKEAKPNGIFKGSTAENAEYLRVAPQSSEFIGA
Sequence of Fibroblast growth factor 10 (Homo sapiens) (O15520 whole entry, looked up): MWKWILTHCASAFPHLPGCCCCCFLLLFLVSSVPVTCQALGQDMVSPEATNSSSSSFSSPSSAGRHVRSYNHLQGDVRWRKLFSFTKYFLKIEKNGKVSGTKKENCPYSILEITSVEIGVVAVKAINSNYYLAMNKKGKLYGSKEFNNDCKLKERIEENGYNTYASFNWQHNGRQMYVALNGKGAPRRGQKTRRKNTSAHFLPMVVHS
Sequence of Follistatin-related protein 3 (Homo sapiens) (O95633 whole entry, looked up): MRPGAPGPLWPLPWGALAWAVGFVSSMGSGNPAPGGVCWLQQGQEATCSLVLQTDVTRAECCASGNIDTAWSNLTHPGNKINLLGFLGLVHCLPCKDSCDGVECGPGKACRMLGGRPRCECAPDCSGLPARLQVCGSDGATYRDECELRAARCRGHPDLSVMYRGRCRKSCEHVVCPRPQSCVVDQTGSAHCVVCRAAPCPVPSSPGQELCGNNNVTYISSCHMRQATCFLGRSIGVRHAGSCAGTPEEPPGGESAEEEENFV
Sequence of Neurogenic locus notch homolog protein 3 (Homo sapiens) (Q9UM47 whole entry, looked up): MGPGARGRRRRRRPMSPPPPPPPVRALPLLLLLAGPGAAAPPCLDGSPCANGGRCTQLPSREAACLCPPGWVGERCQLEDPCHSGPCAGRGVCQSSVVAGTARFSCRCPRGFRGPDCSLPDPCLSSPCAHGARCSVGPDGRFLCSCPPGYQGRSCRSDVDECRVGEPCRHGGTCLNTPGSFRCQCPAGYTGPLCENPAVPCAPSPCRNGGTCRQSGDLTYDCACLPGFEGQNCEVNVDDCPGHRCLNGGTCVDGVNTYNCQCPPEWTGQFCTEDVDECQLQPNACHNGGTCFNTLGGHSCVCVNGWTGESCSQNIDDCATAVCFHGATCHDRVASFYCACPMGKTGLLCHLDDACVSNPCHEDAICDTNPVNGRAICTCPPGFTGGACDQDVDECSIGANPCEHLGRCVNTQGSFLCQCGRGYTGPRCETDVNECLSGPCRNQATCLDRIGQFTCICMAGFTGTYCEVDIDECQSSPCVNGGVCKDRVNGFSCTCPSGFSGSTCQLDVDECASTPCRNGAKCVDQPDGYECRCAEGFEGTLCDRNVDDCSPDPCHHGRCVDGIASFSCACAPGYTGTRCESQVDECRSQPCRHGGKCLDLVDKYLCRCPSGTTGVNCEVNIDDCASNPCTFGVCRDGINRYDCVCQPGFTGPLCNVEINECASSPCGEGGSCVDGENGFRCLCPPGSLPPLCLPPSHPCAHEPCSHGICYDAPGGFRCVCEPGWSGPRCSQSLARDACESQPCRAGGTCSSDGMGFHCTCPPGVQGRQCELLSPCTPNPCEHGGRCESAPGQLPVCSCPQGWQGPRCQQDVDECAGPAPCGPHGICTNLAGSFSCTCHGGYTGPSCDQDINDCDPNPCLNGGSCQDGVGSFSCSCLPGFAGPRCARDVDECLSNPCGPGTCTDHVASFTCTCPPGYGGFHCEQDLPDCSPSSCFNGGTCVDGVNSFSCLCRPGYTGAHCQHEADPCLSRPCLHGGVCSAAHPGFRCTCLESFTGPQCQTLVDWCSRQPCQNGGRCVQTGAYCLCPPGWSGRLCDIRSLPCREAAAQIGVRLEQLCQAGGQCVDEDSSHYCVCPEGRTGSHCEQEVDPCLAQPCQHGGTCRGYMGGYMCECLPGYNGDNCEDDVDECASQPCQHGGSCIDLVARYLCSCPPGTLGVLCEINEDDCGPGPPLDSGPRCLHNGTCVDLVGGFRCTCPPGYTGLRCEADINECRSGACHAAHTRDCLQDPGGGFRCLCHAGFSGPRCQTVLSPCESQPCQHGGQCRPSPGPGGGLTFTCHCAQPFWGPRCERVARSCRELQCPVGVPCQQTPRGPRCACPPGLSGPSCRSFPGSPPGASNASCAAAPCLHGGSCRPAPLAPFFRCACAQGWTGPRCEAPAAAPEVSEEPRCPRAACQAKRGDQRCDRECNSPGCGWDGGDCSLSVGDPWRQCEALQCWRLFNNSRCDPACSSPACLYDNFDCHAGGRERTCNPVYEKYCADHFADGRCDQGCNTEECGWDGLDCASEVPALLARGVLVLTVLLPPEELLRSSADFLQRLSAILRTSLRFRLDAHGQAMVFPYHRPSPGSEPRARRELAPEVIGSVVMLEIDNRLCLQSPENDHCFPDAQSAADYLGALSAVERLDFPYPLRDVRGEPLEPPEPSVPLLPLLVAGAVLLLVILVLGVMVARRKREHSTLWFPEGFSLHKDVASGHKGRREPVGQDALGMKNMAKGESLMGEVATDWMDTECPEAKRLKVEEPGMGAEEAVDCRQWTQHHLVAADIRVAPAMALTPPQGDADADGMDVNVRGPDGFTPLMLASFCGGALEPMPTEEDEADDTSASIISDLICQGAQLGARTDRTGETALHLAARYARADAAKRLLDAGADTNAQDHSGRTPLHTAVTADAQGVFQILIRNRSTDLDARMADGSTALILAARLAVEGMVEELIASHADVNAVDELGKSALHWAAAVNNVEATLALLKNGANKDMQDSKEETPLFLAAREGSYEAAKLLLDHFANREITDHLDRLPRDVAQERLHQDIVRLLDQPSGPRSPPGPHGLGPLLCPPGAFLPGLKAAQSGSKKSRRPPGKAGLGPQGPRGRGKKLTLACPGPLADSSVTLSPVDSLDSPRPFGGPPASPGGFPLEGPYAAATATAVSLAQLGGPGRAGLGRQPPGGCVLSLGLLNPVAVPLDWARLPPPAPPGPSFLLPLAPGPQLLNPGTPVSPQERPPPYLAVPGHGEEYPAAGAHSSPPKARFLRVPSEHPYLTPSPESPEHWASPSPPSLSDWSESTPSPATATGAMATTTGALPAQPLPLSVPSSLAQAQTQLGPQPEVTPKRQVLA

Consider `N#Cc1ccc(NN2C(C(O)CCc3ccccc3)C=CC3C(=O)N(c4ccccc4)C(=O)C32)cc1` (stereo not given), for which the composite z-score was 0.212 in experiment [1]; 3.01 in [5]; 0.25 in experiment [7]; -0.172 in experiment [8]; 1.13 in experiment [9]; 0.35 in experiment [10]. Further, the composite z-score in experiment [11] was 0.712; in [12], 1.18; in experiment [13] it was 1.11; in experiment [15] it was 0.25; in experiment [16], 0.767; in [17], -0.164. Besides, the composite z-score in experiment [18] turned out to be 0.228; in experiment [19], 0.0048; in [20], 1.02. For the same compound, the z-score in experiment [2] is -1.53 (inactive); in [3], 0.222 (inactive); in experiment [4], 1.13 (inactive); in experiment [6] it was -1.11 (inactive); in experiment [14] it was -0.474 (inactive).

As for `C#CCCCON=C1C[C@@H](O)[C@@H](O)[C@@H]2[C@@H]3C(=O)N(Cc4ccc5c(c4)OCO5)C(=O)[C@@H]3CC[C@H]12`, the composite z-score in experiment [1] is 1.01; in experiment [5] it was 2.79; in [7], -0.0835; in [8] it was 1.66; in experiment [9], 0.513; in experiment [10], -0.02. The composite z-score is 0.419 in experiment [11]; -0.254 in experiment [12]; -0.463 in experiment [13]; 1.34 in experiment [15]; 0.253 in [16]; 0.328 in experiment [17]. Further, the values for the composite z-score in [18], in experiment [19] and in [20] were 0.578, 0.59 and -0.345, respectively. Besides, the z-score is -0.216 (inactive) in experiment [2]; 0.518 (inactive) in experiment [3]; -0.257 (inactive) in experiment [4]; 0.523 (inactive) in experiment [6]; -0.16 (inactive) in experiment [14].

On to `CN(C)CCCC[C@@H]1NC(=O)[C@@H]2C[C@H](C(=O)O)[C@H](c3ccc(O)cc3)N2C1=O`, for which the composite z-score in experiment [1] is 1.41; in experiment [5], 0.728; in experiment [7], -0.153; in experiment [8] it was 1.01; in [9], 0.385; in experiment [10], -0.0605. Also, the composite z-score was 0.902 in [11]; -0.005 in experiment [12]; -0.222 in experiment [13]; 0.857 in [15]; 1.21 in experiment [16]; 0.737 in experiment [17]. For the same compound, the figures for the composite z-score in [18], in experiment [19] and in experiment [20] were 0.928, 1.68 and 0.293, respectively. Besides, the z-score was -0.937 (inactive) in [2]; -1.04 (inactive) in experiment [3]; -0.587 (inactive) in experiment [4]; 2.71 (inactive) in experiment [6]; -2.22 (inactive) in experiment [14].

Consider `Cc1ccc(S[C@]2(C(=O)NCCCN(C)C)CC(=O)N(Cc3ccccc3)[C@@H]2c2ccc(CO)cc2I)cc1`, for which the composite z-score in experiment [1] was 0.25; in [5], 2.68; in experiment [7] it was 0.373; in experiment [8], -0.869; in [9], -0.723; in [10], -0.13. Moreover, the composite z-score in [11] was 0.16; in [12], 1.09; in experiment [13] it was 1.3; in experiment [15], -0.347; in experiment [16] it was -0.753; in experiment [17], -1.12. The results for the composite z-score in [18], in experiment [19] and in [20] were -0.575, -1.37 and 1.35, respectively. Further, the z-score was -1.87 (inactive) in [2]; -4.8 (inactive) in experiment [3]; 0.768 (inactive) in experiment [4]; -0.563 (inactive) in experiment [6]; -1.81 (inactive) in experiment [14].

Turning to `CCN1C(C)=C(C(=O)OC)[C@@H](c2ccccc2)N2C(=O)[C@@]3(C(=O)OC)O[C@@]12[C@@H]1C(=O)CCC[C@@H]13`, the composite z-score was 1.12 in experiment [1]; -0.323 in experiment [5]; -0.243 in experiment [7]; 1.57 in experiment [8]; 0.135 in experiment [9]; 0.0173 in [10]. In addition, the composite z-score in [11] is 0.604; in [12], -0.786; in experiment [13], -1.31; in [15], 0.903; in experiment [16] it was 0.8; in experiment [17] it was 0.648. The composite z-score in experiment [18] stood at 1.06; in [19], 1.85; in experiment [20], 1.01. The z-score in experiment [2] is 0.352 (inactive); in experiment [3], -1.06 (inactive); in [4] it was 1.8 (inactive); in experiment [6] it was 0.0465 (inactive); in [14], -0.814 (inactive).
